Source: ChEMBL document CHEMBL3988442, “University of Dundee, Small-Polar-MMV Screening Library” (2021)
Out of some 48,000 compounds screened, about 13,000 (27%) showed an effect of 50% or more. Some of the results follow.

Test system: Wolbachia pipientis
Assay: Anti-Wolbachia Cell-Based Screen
Format: functional
Design: scale not given: in the data most compounds retested in dose-response had high values
Settings: 5 µM

| Compound | Percent Effect [%] |
| --- | --- |
| Cc1cc2c(cc1C)C(NCc1nnc3n1CCCCC3)CCCO2 (stereo not given) | 3.518 |
| Cc1ncsc1C(=O)N1CCc2nnc(C3CCCCN3C)n2CC1 (stereo not given) | 103.3 |
| O=C(c1cncc(N2CC[C@@]3(O)CCNC[C@H]3C2)n1)N1CCCC1 | -7.566 |
| O=C(NCc1ccco1)[C@@]12CCO[C@@H]1CCN(Cc1ccccn1)C2.O=C(O)C(F)(F)F.O=C(O)C(F)(F)F | -8.079 |
| COC(=O)c1cccc(C2CNCCN2C)c1 (stereo not given) | 77.97 |
| O=C(O)C(F)(F)F.O=C(O)C(F)(F)F.c1cncc(OCC2CN(Cc3nccs3)Cc3nccn3C2)c1 (stereo not given) | 104 |
| CSCCC1c2nc[nH]c2CCN1Cc1[nH]c2ccc(F)cc2c1C (stereo not given) | 8.699 |
| O=C1CCOC[C@]2(CN(Cc3ccccc3)C[C@H]2c2ccccc2)N1 | 85.32 |
| CC(C)N(C)C(=O)C1CSCN1S(=O)(=O)c1cccs1 (stereo not given) | 24.99 |
| Cc1ccc(CNC2(Cc3cc(-c4cccc(O)c4)on3)COC2)o1 | -8.459 |
| Cc1ccc(CN(Cc2cc(=O)n3cccc(C)c3n2)C(C)C)o1 | 2.311 |
| CS(=O)(=O)N1CCC(Oc2ccc(C(=O)NCC3CCC3)cc2Cl)CC1 | -2.678 |
| Cc1nnsc1C(=O)N1CCCC(n2nnc3cc(F)ccc32)C1 (stereo not given) | 86.87 |
| CC(=O)Nc1ncc(S(=O)(=O)Nc2ccc(F)cc2)s1 | 1.75 |
| COc1ccc(CC(=O)N2CCC(Nc3ccc(C)nn3)CC2)cc1 | 95.7 |
| CN(CC(=O)NC(C)(C)C)Cc1cccc2c1OCCO2 | -43.12 |
| CN(C)S(=O)(=O)N1C[C@@H]2CC[C@H](C1)N(Cc1ccc3c(c1)OCCO3)C2 | 2.095 |
| CC(C)C(=O)NCCC(=O)N1CCN(c2ccccn2)CC1 | 125.4 |
| CC(Cn1cccn1)NC(=O)C1=Cc2ccccc2OC1 (stereo not given) | 2.492 |
| O=C1CCN(C(=O)NCCCc2ccc(Cl)cc2Cl)CCN1 | 108.4 |
| CS(=O)(=O)CCN1CCC2(CCCN(C3CCOCC3)C2=O)C1 (stereo not given) | -2.931 |
| CS(=O)(=O)N1C[C@@H]2CC[C@H](C1)N(CCC(=O)NCc1ccco1)C2 | 6.139 |
| CC1(C(=O)NCCCOc2ccccc2F)CC(=O)N2C=CC=CC2=N1 (stereo not given) | 94.6 |
| CCCOCCCNc1nccc(-c2cn(C)nc2C)n1 | -3.491 |
| Cc1cc(C#N)ccc1S(=O)(=O)N1CCN(C)Cc2ccccc21 | 3.182 |
| O=C(CCn1cncn1)NC1(c2cccc(Br)c2)CCC1 | 14.53 |
| CSc1ccc(CN(CCO)Cc2nccn2C)cc1 | -0.296 |

| Compound | Percent Effect [%] |
| --- | --- |
| CCOc1ncccc1CNC(=O)N1CCCC1c1cccs1 (stereo not given) | -31.15 |
| COc1ccccc1N1CC(NC(=O)c2cc(C(C)C)nn2C)CC1=O (stereo not given) | 186.5 |
| CC(C)NC(=O)NCCCc1cc(N)n(-c2ccccc2)n1 | -14.76 |
| O=C(c1ccno1)N1CCOC[C@H](Oc2ccc(C(F)(F)F)cc2)C1 | -17.29 |
| CN1CCC2(CC1)Cc1ccccc1CN(C(=O)CN)C2 | 99.69 |
| O=C(NCCn1ccc(-c2ccccn2)n1)C1CCC1 | 100.8 |
| Fc1cnc(N2CCc3nnc(COc4ccccn4)n3CC2)nc1.O=C(O)C(F)(F)F | 2.887 |
| CC(NC(=O)N1CCC(n2cncn2)CC1)c1ccc(F)cc1F (stereo not given) | -3.93 |
| CCc1cnc(NCC(c2cccnc2)N2CCOCC2)nc1 (stereo not given) | 1.67 |
| Cn1ccnc1CN1CCCC1c1noc(C2CC2)n1 (stereo not given) | 3.243 |
| COc1cc2nc3n(c(=O)c2cc1OC)CCN(C(=O)C1CC1)CC3 | 109.5 |
| O=C(O)C(F)(F)F.O=C(c1ccc(F)cc1)N1C[C@@H]2CCN(c3cccnc3)C[C@@H]2C1 | 11.69 |
| CC(C)n1cnc(C2CN(C)c3ccc(C(=O)NCC4CC4)cc32)n1 (stereo not given) | -10.28 |
| CC(C)N1CCCC2(CCN(C(=O)CCCn3cccn3)C2)C1=O (stereo not given) | -14.27 |
| Cc1nc(S(=O)(=O)NCCC(=O)NCc2ccsc2)cn1C | -10.44 |
| Cc1nnc(SCCC(=O)N(C)Cc2ccc(Cl)s2)[nH]1 | 6.778 |
| OCCc1cc(CC2(NCc3ccc(C(F)(F)F)cc3)COC2)no1 | 1.711 |
| NC(=O)c1ccc(N2CCCCC2)c(NC(=O)c2cc(Br)ccc2F)c1 | 10.52 |
| CCCC1(CO)CCCN(C(=O)CCCn2nc(C)cc2C)C1 (stereo not given) | 0.5939 |
| CC(NC(=O)c1cccs1)C(=O)NCc1cccnc1N1CCCCC1 (stereo not given) | -0.6319 |
| Cc1ccccc1CSc1nc(N)cc(N2CCC(CC(N)=O)CC2)n1 | 7.144 |
| Cc1noc([C@@H]2C[C@H]3OCC[C@H]3N(Cc3cc(C)c(C)o3)C2)n1.O=C(O)C(F)(F)F | -0.5348 |
| Cc1noc(CN(C)Cc2cnc(N3CCOCC3)nc2)n1 | -9.212 |
| COCCC(=O)N1CCCC1c1nccnc1Nc1ncccn1 (stereo not given) | 132.2 |
| CCOC(C)C(=O)NCCNS(C)(=O)=O (stereo not given) | 99.51 |
| CC(O)CN1CCN(C(=O)c2ccn(-c3cccc(Cl)c3)n2)CC1 (stereo not given) | 1.72 |
| Fc1cccc(Cl)c1CN1CCn2c(nnc2C2CC2)C1 | -25.63 |

| Compound | Percent Effect [%] |
| --- | --- |
| CN(C)Cc1nnc2n1CCCN(C(=O)c1c[nH]cn1)C2 | -1.146 |
| CSc1ccccc1C(=O)NCCC(O)c1ccco1 (stereo not given) | -13 |
| O=C1CCC2(CCCN(C(=O)c3ccoc3)C2)CN1CCc1c[nH]cn1 (stereo not given) | 2.528 |
| Cc1nc(COCc2cnc3n2CCN(C)C3C)cs1.O=C(O)C(F)(F)F (stereo not given) | 0.7983 |
| O=C(N[C@@H]1CCNC[C@H]1O)c1ccccc1OC(F)(F)C(F)F | -13.38 |
| CCC(NC(=O)CN(C)Cc1ccc(C)o1)c1ccc(Br)cc1 (stereo not given) | 7.959 |
| CCOc1cccc2c1OCC(C(=O)NS(=O)(=O)c1ccc(C)s1)=C2 | -6.763 |
| COCc1nc(Cn2ncn3cccc3c2=O)no1 | 10.93 |
| Cc1ocnc1C(=O)N[C@H]1CN(CC2CCC2)C[C@@H]1C(C)C | 16.35 |
| CCOC(=O)c1sc2ccsc2c1CNC(=O)CC | 11.82 |
| Cc1ncsc1C(=O)N1CCC(c2ncncc2-c2ccnc(N)c2)C1 (stereo not given) | 113.1 |
| O=C(C1CCCCC1)N1C[C@@H]2CCN(c3cnccn3)C[C@@H]2C1.O=C(O)C(F)(F)F | 86.55 |
| Cc1oncc1C(=O)N1CC2CC1(C(=O)NCc1ccco1)C2 | -19.28 |
| CC(=O)NCC(=O)N1CCC2(CC1)NC(=O)CC2c1cccnc1.O=C(O)C(F)(F)F (stereo not given) | 7.13 |
| CNC(=O)C1(N2CCC[C@H]2C(=O)NC2CCCCC2)CCOCC1.Cl | -2.575 |
| CCC(CO)N(Cc1ccsc1)CC1CC1 (stereo not given) | -8.901 |
| Cc1cnn(C2CN(C(C)c3nc(-c4ccccc4)no3)C2)c1 (stereo not given) | -0.8523 |
| CC(C)CN1C(=O)C2(CCN(Cc3ccoc3)C2)c2ccccc21.O=C(O)C(F)(F)F (stereo not given) | 60.6 |
| Cc1cc(C)n(-c2ccc(C(=O)NCC(CO)Cc3cccs3)cc2)n1 (stereo not given) | 87.25 |
| Cc1nc(C)n(CC2CN(CCn3cccn3)CCO2)n1 (stereo not given) | 6.801 |
| CN(C)C1CCCN(C(=O)c2cccc(-c3ncc[nH]3)c2)CC1 (stereo not given) | 2.392 |
| CC(=O)NCc1nnn2c1CN(c1ncccn1)CCC2 | 96.74 |
| CCC(C(=O)NCc1nc(C)cc(C(F)(F)F)n1)n1cccn1 (stereo not given) | 86.37 |
| Cc1ccc(-n2cc(CN3CCOCC3)c(-c3cccc(C)c3)n2)cc1 | 0.1947 |
| CN(CC(C)(C)O)C(=O)Nc1ccc(F)c(-n2cccc2)c1 | 2.422 |
| Cc1cc(N(C)C)nc(N2CCn3c(C)nnc3C2)n1 | -0.4749 |
| CC(=O)NC(Cc1c[nH]c2cc(F)ccc12)C(=O)Nc1nncs1 (stereo not given) | -20.07 |

| Compound | Percent Effect [%] |
| --- | --- |
| Cc1c(C(=O)N(CCN(C)C)Cc2ccccn2)oc2ccccc12 | -10.28 |
| CC(=O)NCc1nnc2n1CCN(Cc1cccs1)C2.O=C(O)C(F)(F)F | -7.249 |
| CC(C)n1ccnc1C1CCN(Cc2ccc(Cl)c(F)c2)CC1 | -2.763 |
| O=C1CC[C@H]2CN(Cc3ncc[nH]3)CC[C@H]2N1CC1CCNCC1 | -8.264 |
| CCN1CCN(C(=O)c2ccc3c(c2)CCCN3)[C@H]2CS(=O)(=O)C[C@H]21 | -2.171 |
| CC(CO)NC(=O)Nc1ccc(COC2CCCC2)cc1 (stereo not given) | 8.692 |
| CCc1ccc(C(=O)N2CCN(Cc3ccc(F)cc3)CC2)s1 | -10.91 |
| Cc1nn(C)c2c(N3CCN(C(=O)c4ccccc4)CC3)ncnc12 | 3.277 |
| Cc1cccnc1CNCC1(O)CCCN(Cc2ccc(F)cc2)C1=O (stereo not given) | 9.379 |
| Cc1cc(NC(=O)CSc2nc(=O)ccn2C(C)C)no1 | -5.923 |
| CC(C)C(C)N(C)Cc1nnc(-c2ccc(Br)s2)o1 (stereo not given) | 27.84 |
| CS(=O)(=O)Cc1ccc(NC(=O)Cc2cccnc2)cc1F | 17.36 |
| Cc1n[nH]c(C2CN(C(=O)c3cc(C)sc3C)CCO2)n1 (stereo not given) | -9.628 |
| c1cc(-c2n[nH]cc2-c2ccnc(N3CCCCCC3)n2)ccn1 | 91.97 |
| Cc1ccccc1-c1noc(-c2ccc(N(C)C3CCOCC3)nc2)n1 | 1.469 |
| Cn1cc(-c2nc(CNCCn3cccn3)cs2)cn1 | 1.057 |
| Cc1cnn(C2CCCN(C(=O)Cc3ccc(-n4cccn4)cc3)C2)c1 (stereo not given) | -1.818 |
| CC(C)COC(C)C(=O)NCCNC(=O)C(C)C (stereo not given) | 90.67 |
| Cl.O=C(NCC1CCCO1)c1cc(-c2ccncc2)c2cnccc2n1 (stereo not given) | 81.36 |
| Cc1ccc(S(=O)(=O)NCC(C)C#N)cc1Br (stereo not given) | -32.7 |
| O=C(NCC1CCCO1)C1CCN(Cc2nc(C3CC3)no2)CC1 (stereo not given) | 8.427 |
| COCCNC(=O)c1cnc(C)nc1C | -12.85 |
| COc1ccc(CC(=O)N2CCCC2Cn2cc(C)cn2)cc1OC (stereo not given) | 112.4 |
| CC(C)N(C)Cc1cc(=O)n2c(n1)CN(C(=O)c1ccc[nH]1)CCC2 | 99.67 |
